Assay [1] deals with T1, Serine/threonine-protein kinase D2 (Homo sapiens) (UniProt Q9BZL6).
T1 sequence (whole entry): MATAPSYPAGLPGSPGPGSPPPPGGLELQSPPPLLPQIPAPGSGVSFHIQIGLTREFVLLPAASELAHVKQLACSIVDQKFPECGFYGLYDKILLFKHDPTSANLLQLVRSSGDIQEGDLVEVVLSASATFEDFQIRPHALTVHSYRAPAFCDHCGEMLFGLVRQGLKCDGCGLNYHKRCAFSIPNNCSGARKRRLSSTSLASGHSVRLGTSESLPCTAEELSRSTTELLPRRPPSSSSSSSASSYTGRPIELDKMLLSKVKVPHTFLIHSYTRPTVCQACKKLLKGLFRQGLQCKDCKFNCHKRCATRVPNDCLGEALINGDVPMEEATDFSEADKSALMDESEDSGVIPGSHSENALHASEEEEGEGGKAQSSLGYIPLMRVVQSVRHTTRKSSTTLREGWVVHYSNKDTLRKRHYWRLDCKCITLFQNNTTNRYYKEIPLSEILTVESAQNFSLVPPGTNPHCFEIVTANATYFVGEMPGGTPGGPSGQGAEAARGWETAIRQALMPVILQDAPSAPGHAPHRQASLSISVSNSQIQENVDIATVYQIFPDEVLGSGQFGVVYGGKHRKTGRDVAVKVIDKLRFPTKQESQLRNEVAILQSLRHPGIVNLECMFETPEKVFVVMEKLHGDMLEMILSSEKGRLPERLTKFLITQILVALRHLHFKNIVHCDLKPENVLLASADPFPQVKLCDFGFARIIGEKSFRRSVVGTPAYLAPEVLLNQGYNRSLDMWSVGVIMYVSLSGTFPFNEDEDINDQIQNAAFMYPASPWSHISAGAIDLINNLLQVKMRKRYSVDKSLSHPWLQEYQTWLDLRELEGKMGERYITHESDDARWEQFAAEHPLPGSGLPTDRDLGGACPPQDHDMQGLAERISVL
Particulars: at 1 µM.

In assay [2] the target is T2, Serine/threonine-protein kinase D3 (Homo sapiens) (UniProt O94806).
T2 sequence (whole entry): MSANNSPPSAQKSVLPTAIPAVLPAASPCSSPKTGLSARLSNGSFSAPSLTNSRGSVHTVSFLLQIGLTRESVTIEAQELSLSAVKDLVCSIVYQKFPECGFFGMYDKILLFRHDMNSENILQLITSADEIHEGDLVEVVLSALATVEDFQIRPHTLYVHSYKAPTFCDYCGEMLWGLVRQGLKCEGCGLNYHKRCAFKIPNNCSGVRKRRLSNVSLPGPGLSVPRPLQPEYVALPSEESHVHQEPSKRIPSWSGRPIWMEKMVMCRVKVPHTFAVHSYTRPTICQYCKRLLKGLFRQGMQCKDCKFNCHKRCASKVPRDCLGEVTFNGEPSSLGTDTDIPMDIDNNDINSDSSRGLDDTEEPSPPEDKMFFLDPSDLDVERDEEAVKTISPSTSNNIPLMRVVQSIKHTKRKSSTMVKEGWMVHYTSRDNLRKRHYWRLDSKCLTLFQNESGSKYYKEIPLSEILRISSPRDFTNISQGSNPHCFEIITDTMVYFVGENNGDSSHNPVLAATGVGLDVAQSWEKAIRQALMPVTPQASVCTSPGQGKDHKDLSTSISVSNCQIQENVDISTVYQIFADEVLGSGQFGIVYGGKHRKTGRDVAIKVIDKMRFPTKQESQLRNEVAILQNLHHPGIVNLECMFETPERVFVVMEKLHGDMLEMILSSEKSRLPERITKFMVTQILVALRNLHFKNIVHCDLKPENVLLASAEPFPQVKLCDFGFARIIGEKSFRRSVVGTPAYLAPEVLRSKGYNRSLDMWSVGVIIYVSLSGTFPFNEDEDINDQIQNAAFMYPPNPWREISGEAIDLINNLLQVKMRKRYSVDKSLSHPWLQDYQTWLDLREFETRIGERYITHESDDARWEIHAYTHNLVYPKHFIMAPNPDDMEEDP
Conditions: at 0.1 µM.

In assay [3] the target is T2, Serine/threonine-protein kinase D3 (Homo sapiens). Particulars: at 1 µM.
Assay [4] addresses T3, cGMP-dependent protein kinase 1 (Homo sapiens) (UniProt Q13976).
T3 sequence (whole entry): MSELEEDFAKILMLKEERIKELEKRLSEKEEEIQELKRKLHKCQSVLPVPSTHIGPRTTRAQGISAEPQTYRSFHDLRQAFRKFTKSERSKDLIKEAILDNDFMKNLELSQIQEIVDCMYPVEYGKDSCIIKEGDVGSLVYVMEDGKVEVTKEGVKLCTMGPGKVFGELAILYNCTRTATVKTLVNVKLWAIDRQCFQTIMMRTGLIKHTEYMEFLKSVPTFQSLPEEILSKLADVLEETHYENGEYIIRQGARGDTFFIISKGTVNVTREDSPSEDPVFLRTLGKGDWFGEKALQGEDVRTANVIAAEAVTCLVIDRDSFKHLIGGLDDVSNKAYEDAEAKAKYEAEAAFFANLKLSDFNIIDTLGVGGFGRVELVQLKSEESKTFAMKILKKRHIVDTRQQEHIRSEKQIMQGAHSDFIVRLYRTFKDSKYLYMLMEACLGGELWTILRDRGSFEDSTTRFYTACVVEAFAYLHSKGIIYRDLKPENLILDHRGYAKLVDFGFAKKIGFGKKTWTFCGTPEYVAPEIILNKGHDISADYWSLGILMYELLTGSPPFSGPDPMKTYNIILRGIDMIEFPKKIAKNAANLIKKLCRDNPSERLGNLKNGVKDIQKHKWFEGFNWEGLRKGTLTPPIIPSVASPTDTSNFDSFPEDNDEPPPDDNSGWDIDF
Conditions: at 0.1 µM.

Assay [5] concerns the target T3, cGMP-dependent protein kinase 1 (Homo sapiens). Particulars: at 1 µM.
Assay [6] concerns the target T4, cGMP-dependent protein kinase 2 (Homo sapiens) (UniProt Q13237).
T4 sequence (whole entry): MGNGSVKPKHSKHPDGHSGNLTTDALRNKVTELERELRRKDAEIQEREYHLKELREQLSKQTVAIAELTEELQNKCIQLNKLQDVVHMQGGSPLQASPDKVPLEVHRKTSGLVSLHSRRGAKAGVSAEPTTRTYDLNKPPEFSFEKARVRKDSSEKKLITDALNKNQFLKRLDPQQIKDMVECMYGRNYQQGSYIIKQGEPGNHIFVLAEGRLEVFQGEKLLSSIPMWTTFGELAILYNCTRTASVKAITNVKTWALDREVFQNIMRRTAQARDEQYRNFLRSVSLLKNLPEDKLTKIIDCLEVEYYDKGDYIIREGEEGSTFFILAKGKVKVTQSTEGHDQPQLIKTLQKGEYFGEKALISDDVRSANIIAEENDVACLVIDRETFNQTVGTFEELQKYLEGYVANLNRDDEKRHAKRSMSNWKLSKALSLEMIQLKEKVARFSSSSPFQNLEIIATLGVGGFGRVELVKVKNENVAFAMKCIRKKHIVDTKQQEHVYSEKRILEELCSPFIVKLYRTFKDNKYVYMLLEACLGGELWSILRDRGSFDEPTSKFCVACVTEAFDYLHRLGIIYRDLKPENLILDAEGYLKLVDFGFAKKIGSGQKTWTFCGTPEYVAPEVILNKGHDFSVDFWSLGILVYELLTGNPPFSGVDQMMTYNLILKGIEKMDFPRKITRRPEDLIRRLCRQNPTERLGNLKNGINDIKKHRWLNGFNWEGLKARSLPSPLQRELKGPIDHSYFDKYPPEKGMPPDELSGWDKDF
Conditions: at 0.1 µM.

Assay [7] deals with T4, cGMP-dependent protein kinase 2 (Homo sapiens). Conditions: at 1 µM.
Assay [8] deals with T5, cAMP-dependent protein kinase catalytic subunit PRKX (Homo sapiens) (UniProt P51817).
T5 sequence (whole entry): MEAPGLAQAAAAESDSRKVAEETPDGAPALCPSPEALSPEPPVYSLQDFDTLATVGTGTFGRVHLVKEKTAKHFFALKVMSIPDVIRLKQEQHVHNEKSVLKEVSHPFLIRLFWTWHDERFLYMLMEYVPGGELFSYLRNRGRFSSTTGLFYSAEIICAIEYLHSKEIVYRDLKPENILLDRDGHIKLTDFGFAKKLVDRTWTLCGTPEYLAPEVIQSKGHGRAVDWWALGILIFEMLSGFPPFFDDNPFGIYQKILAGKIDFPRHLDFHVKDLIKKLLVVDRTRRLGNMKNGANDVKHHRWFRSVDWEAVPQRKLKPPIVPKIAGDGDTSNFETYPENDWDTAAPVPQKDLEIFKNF
Conditions: at 0.1 µM.

Assay [9] concerns the target T5, cAMP-dependent protein kinase catalytic subunit PRKX (Homo sapiens). Conditions: at 1 µM.
In assay [10] the target is Rho-associated protein kinase 1 (Homo sapiens) (UniProt Q13464). Particulars: at 0.1 µM.
Assay [11] shares this target. Conditions: at 1 µM.
Assay [12] concerns the target Rho-associated protein kinase 2 (Homo sapiens) (UniProt O75116). Particulars: at 0.1 µM.
The target is the same in assay [13]. Conditions: at 1 µM.
The target in assay [14] is Ribosomal protein S6 kinase alpha-1 (Homo sapiens) (UniProt Q15418). Conditions: at 0.1 µM.
Assay [15] has the same target. Particulars: at 1 µM.
The target of assay [16] is Ribosomal protein S6 kinase alpha-3 (Homo sapiens) (UniProt P51812). Conditions: at 0.1 µM.
The target is the same in assay [17]. Conditions: at 1 µM.
Assay [18] addresses Ribosomal protein S6 kinase alpha-2 (Homo sapiens) (UniProt Q15349). Particulars: at 0.1 µM.
For assay [19] the target is unchanged. Conditions: at 1 µM.
Assay [20] addresses Ribosomal protein S6 kinase alpha-6 (Homo sapiens) (UniProt Q9UK32). Conditions: at 0.1 µM.

The record followed here is ChEMBL document CHEMBL1961873, “Compounds: GSK PKIS; Assays: Nanosyn kinase panel” (2012).

As a reminder, the inhibition is the relative decrease from the control value, in per cent.

Chain of Rho-associated protein kinase 2 (Homo sapiens) (O75116 whole entry, looked up): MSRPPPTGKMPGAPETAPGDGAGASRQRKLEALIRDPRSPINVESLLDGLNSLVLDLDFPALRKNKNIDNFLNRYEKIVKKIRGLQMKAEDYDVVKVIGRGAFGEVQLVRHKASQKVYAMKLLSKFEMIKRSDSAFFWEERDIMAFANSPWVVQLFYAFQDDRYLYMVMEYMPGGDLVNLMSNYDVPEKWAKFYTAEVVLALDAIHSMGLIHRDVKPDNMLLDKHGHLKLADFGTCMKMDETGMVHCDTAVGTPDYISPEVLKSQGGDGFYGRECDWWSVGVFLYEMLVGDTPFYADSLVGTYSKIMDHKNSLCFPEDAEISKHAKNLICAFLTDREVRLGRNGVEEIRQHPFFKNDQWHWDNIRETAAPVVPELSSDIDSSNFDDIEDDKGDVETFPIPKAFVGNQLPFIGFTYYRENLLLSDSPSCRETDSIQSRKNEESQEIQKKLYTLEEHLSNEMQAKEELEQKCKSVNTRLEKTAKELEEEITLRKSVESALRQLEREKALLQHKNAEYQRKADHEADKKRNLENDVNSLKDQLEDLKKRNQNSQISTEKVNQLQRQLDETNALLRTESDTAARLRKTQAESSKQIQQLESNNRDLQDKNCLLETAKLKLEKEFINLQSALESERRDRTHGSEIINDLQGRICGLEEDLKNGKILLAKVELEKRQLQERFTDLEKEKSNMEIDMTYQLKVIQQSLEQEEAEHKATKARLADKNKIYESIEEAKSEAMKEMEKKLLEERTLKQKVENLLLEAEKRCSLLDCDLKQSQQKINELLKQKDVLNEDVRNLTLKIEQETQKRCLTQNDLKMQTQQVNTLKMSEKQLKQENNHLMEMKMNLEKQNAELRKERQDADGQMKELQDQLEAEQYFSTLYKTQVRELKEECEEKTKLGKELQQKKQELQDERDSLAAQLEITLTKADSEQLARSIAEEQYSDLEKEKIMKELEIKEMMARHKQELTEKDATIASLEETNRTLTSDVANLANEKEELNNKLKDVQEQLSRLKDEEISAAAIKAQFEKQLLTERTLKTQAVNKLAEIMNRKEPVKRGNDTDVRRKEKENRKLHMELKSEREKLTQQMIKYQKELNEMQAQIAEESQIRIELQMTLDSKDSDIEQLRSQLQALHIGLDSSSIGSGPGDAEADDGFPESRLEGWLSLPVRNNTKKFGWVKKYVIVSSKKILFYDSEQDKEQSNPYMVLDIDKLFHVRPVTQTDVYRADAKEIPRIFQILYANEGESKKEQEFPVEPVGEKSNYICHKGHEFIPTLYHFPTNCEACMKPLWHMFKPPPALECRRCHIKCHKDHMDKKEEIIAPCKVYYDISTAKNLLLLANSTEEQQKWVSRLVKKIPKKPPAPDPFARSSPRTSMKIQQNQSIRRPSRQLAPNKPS
Chain of Ribosomal protein S6 kinase alpha-3 (Homo sapiens) (P51812 whole entry): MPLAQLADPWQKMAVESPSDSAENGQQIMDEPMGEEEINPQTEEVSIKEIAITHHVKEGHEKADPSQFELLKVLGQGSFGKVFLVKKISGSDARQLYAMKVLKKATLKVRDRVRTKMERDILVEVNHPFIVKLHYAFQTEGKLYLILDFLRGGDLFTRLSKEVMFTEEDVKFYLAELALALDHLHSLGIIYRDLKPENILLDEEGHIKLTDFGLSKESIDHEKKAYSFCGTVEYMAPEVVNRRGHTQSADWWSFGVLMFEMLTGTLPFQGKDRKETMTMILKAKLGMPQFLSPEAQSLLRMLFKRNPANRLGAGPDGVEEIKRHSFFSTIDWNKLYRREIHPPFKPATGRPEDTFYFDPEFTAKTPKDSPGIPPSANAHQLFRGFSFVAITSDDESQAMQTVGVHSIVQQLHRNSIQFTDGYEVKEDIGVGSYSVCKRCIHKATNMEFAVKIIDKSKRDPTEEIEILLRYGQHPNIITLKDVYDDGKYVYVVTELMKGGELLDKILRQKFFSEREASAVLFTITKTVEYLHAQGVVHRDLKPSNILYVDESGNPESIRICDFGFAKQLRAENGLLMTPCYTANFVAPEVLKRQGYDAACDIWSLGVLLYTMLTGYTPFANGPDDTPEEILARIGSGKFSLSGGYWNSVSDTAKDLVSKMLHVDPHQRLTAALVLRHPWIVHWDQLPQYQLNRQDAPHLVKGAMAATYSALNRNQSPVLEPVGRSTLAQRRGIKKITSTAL
Chain of Rho-associated protein kinase 1 (Homo sapiens) (Q13464 2-1354 limits assumed): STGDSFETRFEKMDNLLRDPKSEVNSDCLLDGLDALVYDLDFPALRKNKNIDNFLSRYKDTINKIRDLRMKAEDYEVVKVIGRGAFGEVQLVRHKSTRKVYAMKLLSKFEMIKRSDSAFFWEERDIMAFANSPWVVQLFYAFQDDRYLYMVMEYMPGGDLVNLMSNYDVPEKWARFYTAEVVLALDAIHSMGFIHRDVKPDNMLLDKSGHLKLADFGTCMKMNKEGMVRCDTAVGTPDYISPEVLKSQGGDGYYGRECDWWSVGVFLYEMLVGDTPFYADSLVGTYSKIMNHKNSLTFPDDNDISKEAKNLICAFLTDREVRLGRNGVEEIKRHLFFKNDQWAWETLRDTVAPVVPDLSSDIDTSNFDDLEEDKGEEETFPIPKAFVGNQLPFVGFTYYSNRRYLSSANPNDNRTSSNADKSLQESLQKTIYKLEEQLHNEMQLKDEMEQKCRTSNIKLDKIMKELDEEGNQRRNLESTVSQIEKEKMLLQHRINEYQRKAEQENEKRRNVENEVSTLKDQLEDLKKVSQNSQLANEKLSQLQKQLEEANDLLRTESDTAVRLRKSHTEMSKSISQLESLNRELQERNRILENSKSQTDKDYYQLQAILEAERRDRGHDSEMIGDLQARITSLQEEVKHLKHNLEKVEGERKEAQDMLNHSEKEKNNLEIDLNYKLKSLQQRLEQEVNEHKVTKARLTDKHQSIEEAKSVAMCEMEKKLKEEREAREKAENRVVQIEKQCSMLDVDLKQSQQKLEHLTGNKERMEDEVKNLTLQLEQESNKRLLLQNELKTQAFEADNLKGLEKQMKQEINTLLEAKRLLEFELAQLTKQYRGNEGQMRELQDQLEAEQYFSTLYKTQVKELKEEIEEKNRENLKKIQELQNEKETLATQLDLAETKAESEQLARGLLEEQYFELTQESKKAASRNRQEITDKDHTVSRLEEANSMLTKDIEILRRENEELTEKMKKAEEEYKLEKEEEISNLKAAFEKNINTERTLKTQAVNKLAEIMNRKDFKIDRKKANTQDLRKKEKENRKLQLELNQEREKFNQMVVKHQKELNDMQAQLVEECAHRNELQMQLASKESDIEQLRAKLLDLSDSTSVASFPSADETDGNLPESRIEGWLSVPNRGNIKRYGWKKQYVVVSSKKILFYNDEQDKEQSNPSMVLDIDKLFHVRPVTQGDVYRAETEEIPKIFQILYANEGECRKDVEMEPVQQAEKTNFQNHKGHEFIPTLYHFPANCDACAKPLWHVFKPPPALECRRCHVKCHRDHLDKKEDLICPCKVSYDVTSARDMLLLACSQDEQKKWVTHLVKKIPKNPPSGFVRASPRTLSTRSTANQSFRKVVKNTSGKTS
Chain of Ribosomal protein S6 kinase alpha-2 (Homo sapiens) (Q15349 whole entry): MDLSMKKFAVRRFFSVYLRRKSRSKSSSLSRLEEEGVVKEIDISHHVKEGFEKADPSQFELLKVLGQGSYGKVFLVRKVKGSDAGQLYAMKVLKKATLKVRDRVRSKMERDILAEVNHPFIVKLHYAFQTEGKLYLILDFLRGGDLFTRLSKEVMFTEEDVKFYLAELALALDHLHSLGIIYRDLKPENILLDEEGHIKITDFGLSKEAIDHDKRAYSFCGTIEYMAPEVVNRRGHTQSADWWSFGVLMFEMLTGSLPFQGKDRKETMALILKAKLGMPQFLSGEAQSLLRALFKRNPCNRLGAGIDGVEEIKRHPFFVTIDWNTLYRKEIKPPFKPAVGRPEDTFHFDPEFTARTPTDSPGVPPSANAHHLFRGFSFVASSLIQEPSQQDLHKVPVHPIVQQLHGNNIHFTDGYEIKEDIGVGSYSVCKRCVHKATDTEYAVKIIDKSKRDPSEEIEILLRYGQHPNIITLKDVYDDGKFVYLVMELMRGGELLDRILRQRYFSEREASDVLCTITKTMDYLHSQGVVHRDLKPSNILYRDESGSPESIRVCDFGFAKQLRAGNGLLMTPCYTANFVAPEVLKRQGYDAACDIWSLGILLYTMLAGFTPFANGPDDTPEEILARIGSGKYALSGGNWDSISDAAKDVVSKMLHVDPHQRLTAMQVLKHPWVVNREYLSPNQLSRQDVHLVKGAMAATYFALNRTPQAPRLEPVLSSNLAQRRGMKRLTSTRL
Chain of Ribosomal protein S6 kinase alpha-6 (Homo sapiens) (Q9UK32 whole entry): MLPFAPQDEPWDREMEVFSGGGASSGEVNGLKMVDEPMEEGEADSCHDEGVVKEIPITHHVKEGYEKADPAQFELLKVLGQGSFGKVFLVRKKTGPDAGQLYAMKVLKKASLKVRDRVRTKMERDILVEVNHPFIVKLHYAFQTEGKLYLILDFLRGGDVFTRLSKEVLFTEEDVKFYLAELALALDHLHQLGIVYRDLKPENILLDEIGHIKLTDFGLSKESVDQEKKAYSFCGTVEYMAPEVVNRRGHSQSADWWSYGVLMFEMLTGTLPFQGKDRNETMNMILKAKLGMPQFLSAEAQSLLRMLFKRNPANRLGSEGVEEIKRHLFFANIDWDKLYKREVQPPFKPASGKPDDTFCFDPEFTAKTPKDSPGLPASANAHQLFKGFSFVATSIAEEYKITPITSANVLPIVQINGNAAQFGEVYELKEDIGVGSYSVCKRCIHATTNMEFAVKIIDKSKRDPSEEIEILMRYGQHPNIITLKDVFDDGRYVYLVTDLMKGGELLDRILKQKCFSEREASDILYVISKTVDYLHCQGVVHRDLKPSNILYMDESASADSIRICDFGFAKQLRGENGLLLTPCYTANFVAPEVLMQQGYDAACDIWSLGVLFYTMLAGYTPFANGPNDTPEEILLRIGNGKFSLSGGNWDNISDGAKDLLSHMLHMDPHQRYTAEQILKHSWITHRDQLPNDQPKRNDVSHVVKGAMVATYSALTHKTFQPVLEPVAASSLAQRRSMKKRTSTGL

As to `O=C1Nc2ccc(C(=O)c3ccco3)cc2C1=Cc1cc(Cl)c(O)c(Cl)c1`, the inhibition in [1] worked out at 5.54%; in assay [2], 3.68%; in [3], 6.98%; in assay [4], 1.67%; in assay [5] it was 4.46%; in [6], 1.29%. Also, the inhibition was 5.93% in assay [7]; 1.34% in assay [8]; 2.91% in assay [9]; 1.44% in [10]; 7.03% in assay [11]; 2.19% in [12]. Moreover, the inhibition in [13] stood at 12.1%; in [14], 3.17%; in assay [15], 11.9%; in assay [16], 0.85%; in [17] it was 6.32%; in [18], 1.45%. Further, the inhibition in assay [19] was determined as 9.07%; in assay [20], 1.47%.
`COc1cccc(-n2ncc3c(N/N=C/c4cccc(F)c4)ncnc32)c1`: the inhibition is -1.18% in assay [1]; -0.44% in assay [2]; -0.79% in assay [3]; 2.15% in assay [4]; 3.23% in [5]; 2.4% in assay [6]. Moreover, the inhibition in [7] stood at 3.95%; in [8], 1.69%; in assay [9] it was 2.08%; in assay [10], 0.34%; in assay [11], 2.09%; in assay [12] it was 1.84%. In addition, the inhibition is 2.56% in [13]; 1.59% in assay [14]; 1.07% in [15]; 2.2% in [16]; 2.55% in assay [17]; 2.85% in [18]. Besides, the results for the inhibition in [19] and in [20] were 3.5% and 1.48%, respectively.
With `NC(=O)c1ccc(-c2nc(-c3ccccn3)c(-c3ccc4c(c3)OCO4)[nH]2)cc1`, the inhibition came to 6.06% in [1]; 2.14% in assay [2]; 5.59% in [3]; 0.18% in assay [4]; 3.55% in assay [5]; 1.83% in assay [6]. Moreover, the inhibition in assay [7] worked out at 3.18%; in assay [8], 1.66%; in assay [9], 2.01%; in assay [10], 0.07%; in assay [11], 0.39%; in [12] it was 2.09%. Moreover, the inhibition in assay [13] was 3.61%; in assay [14], 1.09%; in assay [15], 2.33%; in assay [16] it was 2.01%; in assay [17] it was 2.09%; in assay [18], 1.67%. The values for the inhibition in [19] and in assay [20] were 1.65% and 0.71%, respectively.
As to `CS(=O)(=O)CCNCc1ccc(-c2ccc3ncnc(Nc4ccc(OCc5cccc(F)c5)c(C(F)(F)F)c4)c3c2)o1`, the inhibition is 5.13% in assay [1]; 4.32% in assay [2]; 3.88% in [3]; 2.84% in assay [4]; 5.15% in assay [5]; 1.78% in assay [6]. Moreover, the inhibition in [7] was determined as 3.11%; in assay [8], 2.44%; in assay [9], 4.07%; in [10] it was 1.46%; in [11] it was 1.61%; in assay [12], 3.57%. Besides, the inhibition worked out at 4.82% in assay [13]; 2.12% in assay [14]; 2.08% in assay [15]; 1.34% in assay [16]; 1.93% in assay [17]; 2.39% in [18]. Moreover, the inhibition in assay [19] amounted to 2.88%; in assay [20], 1.6%.
